# Source: PubChem
# tim10-1 inh: growth inhibitors of tim10-1 mutant yeast, primary screen, luminescence, uHTS; S. cerevisiae tim10-1 ts strain growth, BacTiter-Glo, 24 h; hit rate 2.2% among 330,000; inhibition, % at 20 µM;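 active = inhibition of at least 40%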;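 note: mutant grown at 25 °C; 0% = DMSO wells with yeast and 100% = wells holding no yeast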
# tim23-1 inh: growth inhibitors of tim23-1 mutant yeast, primary screen, luminescence, uHTS; inhibition, % at 20 µM; AID 463212, 2010; hit rate 1.3% among 330,000; S. cerevisiae tim23-1 growth, BacTiter-Glo luminescence, 24 h;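 active = growth inhibition of the mutant yeast at or above 50%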;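 note: temperature-sensitive mutant grown at 25 °C; plate controls were DMSO-treated mutant yeast for no effect and medium wells lacking yeast for full effect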
# Calb FLC: C. albicans growth inhibition with fluconazole, primary screen, CaCi-2 strain, Alamar Blue fluorescence. C. albicans CaCi-2 (fluconazole-resistant clinical isolate) + fluconazole, 48 h. growth inhibition, % (concentration not given with the values). hit rate 0.57% among 300,000;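 active = growth inhibition above about 58% in most replicates, limit read from the data, passing the limit was not always enough; inconclusive = exactly half the replicates above a set limit; inactive = most replicates below a set limit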;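 note: all wells also contain fluconazole at 8 µg/ml as a sub-toxic cotreatment; 0% = median of DMSO wells and 100% = median of geldanamycin control wells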
# PfHsp90 set2: growth inhibition of PfHsp90-expressing yeast, primary screen, antimalarial PfHsp90 inhibitor project, S. cerevisiae, BacTiter-Glo luminescence, single point, set 2 | BacTiter-Glo ATP, 48 h; yeast lacking PDR1 and PDR3 efflux regulators | inhibition, % at 9.4 µM | hit rate 0.32% among 310,000;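 active = every replicate shows inhibition above about 80%, whatever the replicate mean, limit read from the data; inconclusive = mean inhibition reaches the set limit but some replicate falls short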;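 note: 0% = DMSO neutral controls and 100% = 20 µM radicicol positive controls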
# SKKanGAS inh: S. pyogenes SKKanGAS growth inhibitors in kanamycin, primary screen, streptokinase expression inhibitor project, SKKanGAS strain, BacTiter-Glo luminescence. 6 h. inhibition, % at 7.5 µM. AID 1662, 2009. hit rate 1.3% among 300,000;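 active = mean replicate score, as percent of positive control median, at least 50; inconclusive = mean below 50 but one replicate at or above 50; inactive = mean and every replicate below 50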;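 note: strain carries kanamycin resistance gene driven by streptokinase promoter and grows in 40 µg/ml kanamycin; loss of luminescence reflects streptokinase promoter inhibition or plain growth inhibition; 0% = median of DMSO wells and 100% = positive control at its reference dose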
# TIM10 inh: growth inhibitors of isogenic TIM10 control yeast, primary screen, counter-screen for tim10-1 yeast inhibitor project, luminescence, uHTS; inhibition, % at 10 µM; hit rate 1.4% among 330,000; S. cerevisiae TIM10 strain growth, BacTiter-Glo luminescence, 24 h;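 active = inhibition of 40% or more at the single tested concentration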;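 note: wild-type TIM10 isogenic control strain grown at permissive 25 °C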
# The depositor's hits bear a star; ? = inconclusive; nt = no result given. Compounds with a hit are over-represented: about 4.7% of the library has one in this group of screens.
SMILES,tim10-1 inh,tim23-1 inh,Calb FLC,PfHsp90 set2,SKKanGAS inh,TIM10 inh
Cn1cnnc1SCc1ccc(C(=O)N/N=C(/CCC(=O)O)c2ccc(C(C)(C)C)cc2)cc1,nt,nt,nt,-9.3,nt,nt
Nc1nonc1-c1nc2ccccc2n1CC(=O)N/N=C/c1ccc(-c2cccc(C(=O)O)c2)o1,-11.4,-5.7,-5.5,17.0,67.8*,8.7
CN(C)C(CNC(=O)c1cccc(S(=O)(=O)N2CCN(c3ccc(F)cc3)CC2)c1)c1ccccc1 (stereo unspecified),nt,nt,nt,2.2,nt,nt
Cc1nc(Nc2cnc(/C=C/c3cc(C(=O)Nc4cccc(C(F)(F)F)c4)ccc3C)cn2)cc(N2CCNCC2)n1,35.1,24.1,9.3,nt,72.3*,7.3
Cc1ccc(NC(=O)CN(C)C(=O)c2cccc(S(=O)(=O)NCc3ccco3)c2)cc1,1.2,-5.0,nt,-7.3,nt,1.9
CC(C)=CCc1c(O)c(CC=C(C)C)c2c(c1O)C(=O)CC(c1ccc(O)cc1)O2 (stereo unspecified),31.9,33.0,-0.2,nt,101.8*,6.7
CC(=O)Nc1ccc(-c2ccc(NC(C)=O)cc2)cc1,10.4,1.1,-4.4,21.3,12.4,3.7
Cc1cccc(NC(=O)C(=O)NNC(=O)c2ccc(C(C)(C)C)cc2)c1,-75.1,-41.6,?,-32.0,85.1*,-31.1
COCCN(C(=O)COC(=O)c1ccc(Cl)s1)c1c(N)n(Cc2ccccc2)c(=O)[nH]c1=O,8.5,13.9,-5.0,10.7,-7.3,17.2
CC(=O)c1sc(NC(=O)CCS(=O)(=O)c2ccccc2)nc1C,23.7,30.7,85.5*,-4.9,27.3,10.3
NC(=O)c1ccc(NC(=O)COC(=O)C2COc3ccccc3O2)cc1 (stereo unspecified),-1.6,-1.3,nt,10.3,nt,-2.7
CCC(CC)C1=NN2C(=N)/C(=C\c3cc(C)n(-c4cccc(C)c4)c3C)C(=O)N=C2S1,4.8,10.9,20.0,-34.2,85.8*,13.5
CCN(CC)c1ccc(/C=N/Nc2nc(C)cc(=O)[nH]2)c(O)c1,9.6,47.9,102.3*,-15.0,7.2,34.0
O=C(Nc1cccc(C(=O)NC2CC2)c1)c1ccccc1,nt,nt,nt,17.6,nt,nt
O=c1cc(N2CCCCC2)c(-c2ccccc2)nn1Cc1c(Cl)cccc1Cl,19.3,23.5,12.3,-60.1,107.1*,11.1
Nc1ccc(-c2cc(-c3cccc(N)c3)nc(-c3ccccc3)n2)cc1,-1.3,-6.7,-11.1,15.8,-13.9,-20.6
CC(C)CCOC(=O)C1C(c2ccccc2)C(C(=O)O)C1c1ccccc1 (stereo unspecified),19.5,14.5,93.1*,-18.6,5.4,10.2
COc1ccccc1NCC(=O)N/N=C/c1c(O)ccc2ccccc12,-19.8,2.4,-2.8,6.5,42.2,-17.1
Cc1nn(Cc2ccc(Cl)cc2Cl)c(C)c1NC(=O)NC12CC3CC(CC(C3)C1)C2,35.1,34.8,17.7,13.0,50.5*,38.2
Brc1cccc(CSc2nnc(-c3ccncc3)o2)c1,-14.7,-12.6,80.7*,-8.7,nt,-29.1
C=CCc1cc(/C=C2/NC(=O)N(CC)C2=O)cc(OCC)c1OCc1ccc(C(=O)O)cc1,14.0,11.6,-6.2,-5.6,61.5*,11.0
CCCOc1ccc(C(=O)NC(=S)N2CCN(c3cc4c(cc3F)c(=O)c(C(=O)O)cn4CC)CC2)cc1,9.0,-16.5,-10.4,19.0,91.2*,-2.0
CCCc1nc2ccccc2c(=O)n1/N=C/c1c(C)[nH]n(-c2ccc(C)cc2)c1=O,21.8,16.8,-2.5,41.9,96.6*,6.6
CCc1nnc(SCC(=O)Nc2ccccc2)n1CC1CCCO1 (stereo unspecified),-13.2,-7.7,-17.5,-3.9,-0.8,0.7
CCCn1c(=O)c(C(=O)NNC(=O)c2ccccc2Cl)c(O)c2ccccc21,-42.8,36.5,?,9.4,86.1*,15.9
COc1ccc(OC)c2c1C(=O)c1ccccc1C2=O,10.9,-0.2,-1.0,nt,2.5,-8.9
Cc1ccc2oc(C(=O)N3CCCCCC3)c(C)c2c1,8.1,33.3,0.4,-1.8,-4.3,-14.6
CN(CC(=O)Nc1ccc(Cl)c(Cl)c1)C1CCCCC1,20.0,13.9,-0.1,5.0,0.1,3.4
